In publication PMC8384837, “Expanding the binding specificity for RNA recognition by a PUF domain” one finds binding signal data, which are given here for eight sequences.

For the first test, the target named is PUM1 PUF domain R3-EFG (Homo sapiens, UniProt Q14671 828-1176, C935E;R936F;Q939G). Briefly: yeast three-hybrid, YBZ-1, SC-Leu-His + 0.5 mM 3-AT, 4 days. The following applies: tags: N-Gal4 AD-HA kept; label: inside an RPR1-promoter hybrid RNA with tandem MS2 sites; ssRNA. A digest of the protocol: (§1)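 Pumilio-1 PUF domain libraries, randomized (NNK) at the three base-contacting residues of each repeat, were co-expressed with matching RNA elements from a centromeric plasmid in strain YBZ-1 (LexA–MS2 coat fusion, HIS3 reporter). Transformants were plated on SC-Leu (input) and SC-Leu-His + 0.5 mM 3-AT (selection) for four days, and repeat regions were PCR-amplified and Illumina-sequenced. The interaction score is the log2 change in variant frequency from input to selection, with pseudocount 1 where absent.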
Turning to “GGCUAGAACUAGUGGAUCCCCCGGCGCCCGGCGGCUCGAGCCCGGGUAAGUGUAAUUAGUCUGCAUGCCGCCGGGCGCCAUGCCUGCAGGUCGACUCUAGAAAACAUG”, the binding signal was 3.8 log2 enrichment (interaction score).

With “GGCUAGAACUAGUGGAUCCCCCGGCGCCCGGCGGCUCGAGCCCGGGUAAGUGUAAAUAGUCUGCAUGCCGCCGGGCGCCAUGCCUGCAGGUCGACUCUAGAAAACAUG”, the binding signal is 4.8 log2 enrichment (interaction score).

As to “GGCUAGAACUAGUGGAUCCCCCGGCGCCCGGCGGCUCGAGCCCGGGUAAGUGUAAGUAGUCUGCAUGCCGCCGGGCGCCAUGCCUGCAGGUCGACUCUAGAAAACAUG”, the binding signal is 4.12 log2 enrichment (interaction score).

Turning to “GGCUAGAACUAGUGGAUCCCCCGGCGCCCGGCGGCUCGAGCCCGGGUAAGUGUAACUAGUCUGCAUGCCGCCGGGCGCCAUGCCUGCAGGUCGACUCUAGAAAACAUG”, the binding signal is 2.94 log2 enrichment (interaction score).

The next test concerns the target PUM1 PUF domain R8-KFG (Homo sapiens, UniProt Q14671 828-1176, N1122K;Y1123F;Q1126G). Described as above. The following applies: tags: N-Gal4 AD-HA kept; label: inside an RPR1-promoter hybrid RNA with tandem MS2 sites; ssRNA. A digest of the protocol:
as §1
Turning to “GGCUAGAACUAGUGGAUCCCCCGGCGCCCGGCGGCUCGAGCCCGGGUAAGGGUAAAUAGUCUGCAUGCCGCCGGGCGCCAUGCCUGCAGGUCGACUCUAGAAAACAUG”, the binding signal was 4.73 log2 enrichment (interaction score).

Consider “GGCUAGAACUAGUGGAUCCCCCGGCGCCCGGCGGCUCGAGCCCGGGUAAGUGUAAAUAGUCUGCAUGCCGCCGGGCGCCAUGCCUGCAGGUCGACUCUAGAAAACAUG”, for which the binding signal is 6.69 log2 enrichment (interaction score).

Turning to “GGCUAGAACUAGUGGAUCCCCCGGCGCCCGGCGGCUCGAGCCCGGGUAAGCGUAAAUAGUCUGCAUGCCGCCGGGCGCCAUGCCUGCAGGUCGACUCUAGAAAACAUG”, the binding signal is 2.54 log2 enrichment (interaction score).

Another test has as its target PUM1 PUF domain R5-GKR (Homo sapiens, UniProt Q14671 828-1176, C1007G;R1008K;Q1011R). Described as above. The following applies: tags: N-Gal4 AD-HA kept; label: inside an RPR1-promoter hybrid RNA with tandem MS2 sites; ssRNA. A digest of the protocol:
as §1
As for “GGCUAGAACUAGUGGAUCCCCCGGCGCCCGGCGGCUCGAGCCCGGGUAAGUGUUAAUAGUCUGCAUGCCGCCGGGCGCCAUGCCUGCAGGUCGACUCUAGAAAACAUG”, the binding signal is 2.96 log2 enrichment (interaction score).

“GGCUAGAACUAGUGGAUCCCCCGGCGCCCGGCGGCUCGAGCCCGGGUAAGUGUAAAUAGUCUGCAUGCCGCCGGGCGCCAUGCCUGCAGGUCGACUCUAGAAAACAUG”: the binding signal was 1.48 log2 enrichment (interaction score).

With “GGCUAGAACUAGUGGAUCCCCCGGCGCCCGGCGGCUCGAGCCCGGGUAAGUGUCAAUAGUCUGCAUGCCGCCGGGCGCCAUGCCUGCAGGUCGACUCUAGAAAACAUG”, the binding signal was 6.15 log2 enrichment (interaction score).
